The panel holds about 83,000 compounds, 20% with a hit somewhere; the sample as a whole holds those more often.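 A percent growth of 40 corresponds to 60% growth inhibition; 0 means no net growth; -100 means all cells died. Active threshold: below 10.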 Unmarked numbers belong to inactive results. Calls of active or inactive are those of the source.
System: MDA-MB-468 breast
Experiment: NCI-60 one-dose screen, 48 h (100 = growth as untreated, 0 = no growth, -100 = all killed)
Conditions: 10 µM unless noted

SMILES | growth
NS(=O)(=O)c1ccc(-n2cc(CC=O)nn2)cc1 | 102%
Cc1ccc2cccc(Oc3ccc(Nc4ncnc5onc(-c6ccccc6)c45)cc3)c2n1 | 86.8%
CC(=O)O[C@@H]1[C@@H](OC(C)=O)[C@H](OC(C)=O)CO[C@H]1Nc1cccc2ccccc12 | 104%
CC1(C)NCCC[C@]2(C)[C@H]3C/C(=N\O)C4[C@@H]5C[C@@](C)(CO)CC[C@]5(C)CC[C@@]4(C)[C@]3(C)CC[C@@H]12 (stereo not given in full) | 89.4%
COC(=O)c1cc(Nc2ccc(O)c3c2C(=O)c2c([N+](=O)[O-])ccc(O)c2C3=O)cc(C(=O)OC)c1 | 71.9%
CC(=O)/C(C)=N\OC(=O)Nc1ccccc1 | 114%
CC(C)=C1CCC(C)C/C1=N\N=C(N)N (stereo not given) | 101%
c1ccc(Nc2cc(-c3cccnc3)[nH]n2)cc1 | 106%
Cc1[nH]n(C(=O)c2ccncc2)c(=O)c1N=Nc1ccc(O)c(C(=O)O)c1 | 105%
Cc1c(C(=O)NC(Cc2ccccc2)C(O)C(=O)NCc2ccc(F)cc2)[nH]c2ccccc2c1=O (stereo not given) | 99.4%
CCOC(=O)C(C(C)=O)c1nc2sc3cc(Cl)ccc3n2c(=N)c1C#N (stereo not given) | 4.75% (active)
COC(=O)[C@H](C(C)C)n1c(=O)c2cc(OC)c(OC)cc2c2cnc3[nH]ccc3c21 | 36.5%
CCc1nc(N)nc(N)c1C#CC(C)c1cc(-c2ccnc(C)c2)c2oc(C)nc2c1 (stereo not given) | -20.6% (active)
CC1(C)CC[C@]23CC[C@]4(C)[C@H](CC[C@@H]5[C@@]6(C)CC[C@H](NCO)C(C)(C)[C@@H]6CC[C@]54C)[C@H]2[C@H]1OC3 | -56.6% (active)
Cc1cc2ccccc2c2cc3ccccc3cc12 | 5.23% (active)
Cn1cc(-c2nn3cc(-c4cccnc4)nc3s2)c2cc(F)ccc21 | 66.3%
CC[C@@H]1NC(=O)[C@H]([C@H](O)[C@H](C)C/C=C/c2ccc(CN3C(=O)C(C)=C(C)C3=O)cc2)N(C)C(=O)[C@H](C(C)C)N(C)C(=O)[C@H](CC(C)C)N(C)C(=O)[C@H](CC(C)C)N(C)C(=O)[C@@H](C)NC(=O)[C@H](C)NC(=O)[C@H](CC(C)C)N(C)C(=O)[C@H](C(C)C)NC(=O)[C@H](CC(C)C)N(C)C(=O)CN(C)C1=O | 53.1%
CCOC(=O)c1ccccc1OC(=O)NNc1ccccc1 | 83.2%
O=C(Nc1cccc2ccccc12)c1cc2ccccc2cc1O | -17.6% (active)
COc1cc2c(c(OC)c1OC)CCC(c1cccc(C(=O)Nc3ccc(Br)cc3)c1)O2 (stereo not given) | 38.2%

SMILES | growth
COc1ccc2nc(NC(=O)c3cccnc3Nc3cc(OC)c(OC)c(OC)c3)sc2c1 | 60.3%
COc1ccc2[nH]c(=O)c(/C=C/C(=O)/C=C/c3ccc(O)c(OC)c3)cc2c1 | -32.1% (active)
Cc1cc(=O)n(C(=O)Nc2ccccc2Cl)c2cc(O)ccc12 | 104%
Clc1ccc(C(Cn2ccnc2)OCc2ccsc2Cl)c(Cl)c1 (stereo not given) | 9.75% (active)
CN1CC(c2ccccc2)C(C(=O)c2ccc(Br)cc2)C12C(=O)Nc1ccccc12 (stereo not given) | 106%
CC(=O)CC(c1ccccc1)c1c(C)[nH]c2ccccc12 (stereo not given) | 106%
CN1CCCC1=Nc1ccccc1 | 107%
Cc1cn(-c2cc(NC(=O)c3cncc(C#Cc4c(N)ncc5ccc(F)cc45)c3)cc(C(F)(F)F)c2)cn1 | 50.8%
COC(=O)c1cc(O)c2cc3c(cc2c1-c1cc(OC)c(OC)c(OC)c1)OCO3 | -8.52% (active)
CC12OC(CC(O)C1O)n1c3ccccc3c3c4c(c5c6ccccc6n2c5c31)C(=O)N(CCN1CCOCC1)C4=O (stereo not given) | -30.4% (active)
Fc1ccc(NCCS)cc1 | 106%
N=C(N)c1ccc(-c2ccc(-c3cc(Cl)cc(Cl)c3)s2)cc1 | -77.6% (active)
CCCCCCNC(=O)Oc1ccc(/C(=C(/C)c2ccccc2)c2ccc(OCCN(C)C)cc2)cc1 | 71.5%
N#Cc1ccc(/C=N/NC(=O)c2[nH]c3ccc(Br)cc3c2-c2ccccc2)s1 | 11.4%
CCOc1cccnc1/C=N/NC(N)=S | 52.7%
CC(=O)OC[C@]12CCC(C)(C)C=C1[C@H]1CC[C@@H]3[C@@]4(C)CCCNC(C)(C)[C@@H]4CC[C@@]3(C)[C@]1(C)CC2 | -6.16% (active)
COc1ccc(C2CC(c3ccc(OC)c(OC)c3)=NN2C(=O)c2cc(OC)c(OC)c(OC)c2)c(OC)c1 (stereo not given) | 53.6%
Cc1cc2cc3cc(C)c(N)cc3[n+](C)c2cc1N | -28.8% (active)
CNC(=O)c1cc(Oc2ccc3nc(NC(=O)NC(C)C)sc3c2)ccn1 | 34.3%
COc1ccc(CNc2c3ccccc3nc3ccccc23)cc1 | 27.1%

From PubChem BioAssay (NCI)
